Laboratory results: PubChem BioAssay AID588773 (The Scripps Research Institute Molecular Screening Center, 2011)

experiment: competitive ABPP of pPAFAH versus proteome off-targets – biochemical, gel-based, FP-Rh fluorescence, mouse, HTS hit compounds, selectivity assay for pPAFAH inhibitor project, late-stage follow-up (AID 588773); settings: MW 30 kDa protein, at 10 µM, stronger effect = higher value;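 active means inhibition of plasma PAF acetylhydrolase at a set limit or more at 0.1 µM, with tenfold selectivity over all off-targets; inactive means inhibition below the limit or weaker selectivity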

inhibition, inactive:
O=C(Oc1ccc(Oc2ccccc2)cc1)N1CCC(O)CC1 5%
O=C(/C=C/c1cccs1)c1cc(Br)ccc1OC(=O)N1CCOCC1 19%
O=C(Oc1ccc(-c2ccccc2)cc1)N1CCOCC1 44%
CCCCOC(=O)c1ccc(OC(=O)N2CCOCC2)cc1 14%
O=C(Oc1nsnc1N1CCOCC1)N1CCOCC1 35%
O=C(CCCSc1ccc(Cl)cc1)Nc1cc(S(=O)(=O)N2CCOCC2)ccc1O 19%
O=C(Oc1ccc(-c2ccccc2)cc1)N1CCCCC1 69%
